Screening data: PubChem BioAssay, National Center for Advancing Translational Sciences (NCATS)
A488 autofl: A488 region autofluorescence | max dye equivalency, M | 0.1% of 59,000 active | compound autofluorescence, A488 spectral region, dye equivalency; Compound Type: qHTS ECL - MLSMR
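Autofluorescence read at ex 480/em 540 nm after 15 min RT in 100 mM Tris pH 8.0; compound signal normalized to A488 standard series on each plate, reported as dye-equivalent concentration at each test concentration.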
Texas Red fluor: compound fluoresces in the Texas Red spectral region; Compound fluorescence, Texas Red channel, 547/618 nm; active compounds read high; max dye-equivalent concentration, M; 0.06% of 59,000 active; AID 587; in the data active = max dye-equivalent concentration above about 10 nM; inconclusive = between about 1.1 nM and that limit
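Dye-equivalent concentrations come from scaling compound signal (ex 547, em 618 nm) to six Texas Red standard concentrations run on every plate, after 15 min room-temperature incubation in pH 8.0 Tris (100 mM).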
Resorufin autofl: compound fluoresces in the resorufin spectral region. Compound fluorescence, resorufin region 547/598 nm, buffer; active compounds read high. max dye-equivalent concentration, M. 0.04% of 59,000 active. AID 588
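Intrinsic fluorescence profiled in the resorufin window (ex 547 nm, em 598 nm) after 15 min at room temperature in pH 8.0 Tris buffer (100 mM); responses normalized against a six-point resorufin standard series as dye-equivalent concentration.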
Rhodamine autofl: rhodamine region autofluorescence | Rhodamine-region fluorescence, 547/598 nm, Tris buffer; active compounds read high | max dye-equivalent concentration, M | 0.05% of 59,000 active; in the data active = max dye-equivalent concentration above about 11 nM; inconclusive = between about 1.1 nM and that limit
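A six-point rhodamine series on each plate calibrates the signal. Compounds sit in 100 mM Tris (pH 8.0) for 15 min at ambient temperature before imaging through 547 nm/598 nm filters.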
Fluorescein autfl: compound fluoresces in the fluorescein spectral region; Compound autofluorescence, 480/540 nm, fluorescein-equivalent; active compounds read high; max fluorescein-equivalent concentration, M; 0.91% of 59,000 active; AID 593; in the data active = max fluorescein-equivalent concentration above about 10 nM; inconclusive = between about 1.1 nM and that limit
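First, buffer (100 mM Tris, pH 8.0) dispensed; second, compounds and fluorescein standards pinned in; third, 15 min room-temperature incubation; finally, imaging at ex 480 nm/em 540 nm. Fluorescence normalized against the six-point fluorescein curve.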
A647 fluor: compound autofluorescence in A647 spectral region | Compound fluorescence, A647 channel (570/671 nm), Tris buffer | 59,000 tested, under 10 active | AID 592 | max dye-equivalent concentration, M;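 also: values scaled relative to a standard on each plate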
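Buffer was dispensed, compounds and Alexa 647 standards were pin-transferred, and plates sat 15 min at room temperature. Intensity at 570/671 nm was then converted to dye-equivalent concentration using the plate's A647 standard curve.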
* = called active by the depositor. Most compounds without a hit are left out; they make up all but 0.9% or so of the library. Unless noted, no rule for the calls is given here.

Results for Cc1cc2c(c(=O)o1)C1(C(=O)N(CC(=O)O)c3ccccc31)C(C#N)=C(N)O2 (stereo unspecified) ?
A488 autofl: inactive; Texas Red fluor: inactive; Resorufin autofl: inactive; Rhodamine autofl: inactive; Fluorescein autfl: 1.3e-08M*; A647 fluor: 1.2e-08

Results for Cc1cc(=O)oc2c(CN3CCC(C)CC3)c(O)c(Cl)cc12 ?
A488 autofl: inactive; Texas Red fluor: inactive; Resorufin autofl: inactive; Rhodamine autofl: inconclusive; Fluorescein autfl: 1.1e-08M*; A647 fluor: 1e-09

What do the screens show for `Cc1nnc2sc(-c3ccc(NC(=O)c4cccnc4)cc3)nn12`?
A488 autofl: inactive; Texas Red fluor: inconclusive; Resorufin autofl: inactive; Rhodamine autofl: inactive; Fluorescein autfl: inconclusive; A647 fluor: 4.9e-08

Results for CCSC1=NC(=O)/C(=C2/C=Cc3ccccc3N2CC)S1 ?
A488 autofl: inactive; Texas Red fluor: inactive; Resorufin autofl: inactive; Rhodamine autofl: inactive; Fluorescein autfl: inconclusive; A647 fluor: 7.5e-09

How did CCN1C(=O)c2cccc3c(NC(=O)C4CCCCC4)ccc1c23 do in these assays?
A488 autofl: inactive; Texas Red fluor: inactive; Resorufin autofl: inactive; Rhodamine autofl: inactive; Fluorescein autfl: inconclusive; A647 fluor: 1.7e-09

What do the screens show for `Cc1ccc(C)n1Cc1ccc(C(=O)O)cc1`?
A488 autofl: inactive; Texas Red fluor: inactive; Resorufin autofl: inactive; Rhodamine autofl: inactive; Fluorescein autfl: 1.1e-08M*; A647 fluor: inconclusive

How did C=CCn1c(=S)[nH]c2nc3c(cc2c1=O)CCCC3 do in these assays?
A488 autofl: inactive; Texas Red fluor: inactive; Resorufin autofl: inactive; Rhodamine autofl: inactive; Fluorescein autfl: inactive; A647 fluor: 2e-09

What do the screens show for `CN1CCc2c(sc(/N=C/c3ccco3)c2C(N)=O)C1`?
A488 autofl: inconclusive; Texas Red fluor: inactive; Resorufin autofl: inactive; Rhodamine autofl: inactive; Fluorescein autfl: 2.5e-08M*; A647 fluor: 8.6e-09

Results for COc1cccc(NS(=O)(=O)c2ccc3c(c2)n(C)c(=O)c(=O)n3C)c1 ?
A488 autofl: inactive; Texas Red fluor: inactive; Resorufin autofl: inactive; Rhodamine autofl: inactive; Fluorescein autfl: inactive; A647 fluor: 1e-09

How did Cc1ccc2nc3sc(C(=O)N4CCOCC4)c(N)c3cc2c1 do in these assays?
A488 autofl: inconclusive; Texas Red fluor: inactive; Resorufin autofl: inactive; Rhodamine autofl: inactive; Fluorescein autfl: 8.1e-08M*; A647 fluor: 1.1e-09

Results for Nc1nc(-c2ccc3ccccc3c2)cc(-c2cc(-c3ccc4ccccc4c3)nc(N)n2)n1 ?
A488 autofl: inactive; Texas Red fluor: inconclusive; Resorufin autofl: inactive; Rhodamine autofl: inactive; Fluorescein autfl: inactive; A647 fluor: 1e-09

How did CC1=C(C(=O)O)N2C(=O)[C@@H](NC(=O)[C@@H](N)c3ccccc3)[C@@H]2SC1 do in these assays?
A488 autofl: inactive; Texas Red fluor: inactive; Resorufin autofl: inactive; Rhodamine autofl: inactive; Fluorescein autfl: inconclusive; A647 fluor: 1.2e-08

How did Cn1ncc(N=Cc2ccccc2O)c1C(=O)Nc1ccccc1 do in these assays?
A488 autofl: inactive; Texas Red fluor: inactive; Resorufin autofl: inactive; Rhodamine autofl: inactive; Fluorescein autfl: inactive; A647 fluor: 7.6e-08

Results for O=C(CN1C(=O)c2cccc3cccc1c23)N1CCN(c2ccccc2)CC1 ?
A488 autofl: inactive; Texas Red fluor: inactive; Resorufin autofl: inactive; Rhodamine autofl: inactive; Fluorescein autfl: inactive; A647 fluor: 2.9e-09

How did CCN1C(=S)SC(=O)C1=C1C=C(C)N(CCOC)C(C)=C1 do in these assays?
A488 autofl: inactive; Texas Red fluor: inactive; Resorufin autofl: inactive; Rhodamine autofl: inactive; Fluorescein autfl: 1.1e-08M*; A647 fluor: 1e-09

Results for N#CC(C(=O)NC1CCCCC1)c1nc2ccccc2nc1N1CCCCC1 (stereo unspecified) ?
A488 autofl: inactive; Texas Red fluor: inactive; Resorufin autofl: inactive; Rhodamine autofl: inactive; Fluorescein autfl: inconclusive; A647 fluor: 2.2e-08

What do the screens show for `Cn1c(=O)c(-c2ccc(F)c(F)c2)nc2cncnc21`?
A488 autofl: inactive; Texas Red fluor: inactive; Resorufin autofl: inactive; Rhodamine autofl: inactive; Fluorescein autfl: inactive; A647 fluor: 1e-09

What do the screens show for `CC(=O)c1sc2nc(-c3cccs3)cc(C(F)(F)F)c2c1N`?
A488 autofl: inconclusive; Texas Red fluor: inactive; Resorufin autofl: inactive; Rhodamine autofl: inactive; Fluorescein autfl: 7.2e-08M*; A647 fluor: 1e-09

What do the screens show for `COc1cccc2c1C(=N)c1c(O)c3c(c(O)c1C2=O)C[C@](O)(C(C)=O)C[C@@H]3O[C@H]1C[C@H](N)[C@@H](O)[C@H](C)O1`?
A488 autofl: inactive; Texas Red fluor: 1e-08M*; Resorufin autofl: inactive; Rhodamine autofl: inconclusive; Fluorescein autfl: inactive; A647 fluor: 2e-08

How did CN(C)c1ncc2nc(-c3cccs3)c(=O)n(CCC#N)c2n1 do in these assays?
A488 autofl: inconclusive; Texas Red fluor: inactive; Resorufin autofl: inactive; Rhodamine autofl: inactive; Fluorescein autfl: 3.7e-08M*; A647 fluor: 9.3e-09

Results for CCOC(=O)c1sc(N)c(C#N)c1CSc1nc2ccc(OCC)cc2[nH]1 ?
A488 autofl: inactive; Texas Red fluor: inactive; Resorufin autofl: inactive; Rhodamine autofl: inactive; Fluorescein autfl: inactive; A647 fluor: 6.6e-09

How did CC(=O)Nc1ccc(N=Cc2nc(-c3ccc(C)cc3)oc2O)cc1 do in these assays?
A488 autofl: inactive; Texas Red fluor: inactive; Resorufin autofl: inactive; Rhodamine autofl: inactive; Fluorescein autfl: 1.6e-08M*; A647 fluor: 1e-09

What do the screens show for `O=C1c2ccccc2C(=O)c2c(NC3CCCCC3)ccc(Nc3ccc(S(=O)(=O)O)cc3)c21`?
A488 autofl: inactive; Texas Red fluor: 6.1e-08M*; Resorufin autofl: inconclusive; Rhodamine autofl: 1.2e-08M*; Fluorescein autfl: inconclusive; A647 fluor: 3.3e-08

Results for CCN(CC)CCN1C(=O)c2cccc3cc(N)cc(c23)C1=O ?
A488 autofl: inconclusive; Texas Red fluor: inactive; Resorufin autofl: inactive; Rhodamine autofl: inactive; Fluorescein autfl: 3.9e-08M*; A647 fluor: 1.2e-09

Results for CCN(CC)c1ccc2cc(NC(=O)CCC(=O)O)c(=O)oc2c1 ?
A488 autofl: 1.2e-08M*; Texas Red fluor: inactive; Resorufin autofl: inactive; Rhodamine autofl: inactive; Fluorescein autfl: 2.2e-07M*; A647 fluor: 1e-09

How did CCOC(=O)c1ccc2[nH]cc(C(C)=O)c(=O)c2c1 do in these assays?
A488 autofl: inactive; Texas Red fluor: inactive; Resorufin autofl: inactive; Rhodamine autofl: inactive; Fluorescein autfl: 2.2e-08M*; A647 fluor: 1.1e-08

How did N[C@@H](Cc1ncccn1)C(=O)O do in these assays?
A488 autofl: inactive; Texas Red fluor: inactive; Resorufin autofl: inactive; Rhodamine autofl: inactive; Fluorescein autfl: inactive; A647 fluor: 1e-09
